According to PubChem BioAssay:
Calls of active or inactive are those of the source.

Molecular target: Albumin (Bos taurus) (UniProt P02769)
Assay: compounds binding labelled BSA control protein – biochemical, small-molecule microarray, Alexa647 label, 635/667 nm fluorescence, artefact control for SMM control protein annotation, profiling panel (AID 1118);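 also: score merges 667 nm emission intensity and signal-to-noise per printed compound spot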
Conditions: BSA-A647 binding, fluorescence 635 nm, higher = more signal

Albumin (Bos taurus), sequence (P02769 whole entry, looked up): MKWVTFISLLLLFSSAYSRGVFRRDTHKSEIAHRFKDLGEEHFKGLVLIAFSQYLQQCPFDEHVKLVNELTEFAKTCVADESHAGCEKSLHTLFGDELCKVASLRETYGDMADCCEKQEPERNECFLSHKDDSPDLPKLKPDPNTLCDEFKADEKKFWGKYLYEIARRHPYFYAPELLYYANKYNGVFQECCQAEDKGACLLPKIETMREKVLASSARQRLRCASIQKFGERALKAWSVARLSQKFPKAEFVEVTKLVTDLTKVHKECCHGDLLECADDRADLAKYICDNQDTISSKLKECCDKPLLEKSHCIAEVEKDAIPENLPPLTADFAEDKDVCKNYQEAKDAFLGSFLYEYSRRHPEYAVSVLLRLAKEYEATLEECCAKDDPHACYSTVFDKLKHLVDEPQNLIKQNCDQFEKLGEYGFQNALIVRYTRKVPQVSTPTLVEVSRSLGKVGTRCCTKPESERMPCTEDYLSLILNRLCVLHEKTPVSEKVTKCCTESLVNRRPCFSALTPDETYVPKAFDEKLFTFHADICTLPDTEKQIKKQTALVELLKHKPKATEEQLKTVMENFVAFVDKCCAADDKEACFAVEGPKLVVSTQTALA

Compound | composite z-score
COC(=O)[C@@]1(Cc2ccc(OC)cc2)[C@H]2c3cc(C(=O)N(C)C)n(Cc4cccc5ccccc45)c3C[C@H]2CN1C(=O)c1ccccc1 | 1.02
C#CCN(Cc1ccccc1Br)C(/C=C/c1ccccc1)CO (stereo unspecified) | -0.406
COCCOC(=O)N1C(=O)[C@@]2(c3cc(C#CCCO)ccc31)[C@H](C(=O)Nc1nc3ccccc3s1)[C@H]1C(=O)O[C@H](c3ccccc3)[C@H](c3ccccc3)N1[C@@H]2c1ccc(OCCO)cc1 | 0.72
CCOC(=O)C[C@H]1[C@H](OC(=O)c2ccc(C(=O)c3ccccc3)cc2)[C@@H](NC(=O)c2ccc(-c3ccccc3)cc2)c2cc(OCCCO)ccc2N1C(=O)c1ccccc1 | 0.0256
COc1ccc([Si](C)(C)[C@@H]2[C@@H](CC(=O)N3Cc4ccccc4C[C@H]3CO)O[C@]3(C(=O)N(C)c4c(Br)cc(C)cc43)[C@H]2C)cc1 | 0.494
O=C1OCCC=C[C@H]2OC34C=CCN(CCN5CCOCC5)C(=O)[C@H]3N(CCCCCCO)C(=O)[C@@H]4C12 (stereo partly specified) | -0.274

Test system: not listed separately
Assay: probe aXIP binding to arrayed compounds – biochemical, NeuroSMM set, 635/667 nm fluorescence, primary screen (AID 1119);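 also: probe is the protein aXip251-270 applied at 1 µg/mL to compound-printed slides; binding of probe to printed compounds measured as 667 nm fluorescence plus signal to noise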
Conditions: small-molecule microarray, higher = more signal, called active from +8 up or from −8 down

Compound | composite Z-score
COc1ccc(C(=O)Nc2ccc(CN3C(=O)[C@@]4(O[C@@H](CC(=O)N5CCC[C@H]5CO)[C@H]([Si](C)(C)c5ccc(OC)cc5)[C@H]4C)c4ccccc43)cc2)cc1 | 0.277 (inactive)
CN1C(=O)C2C=CC(C(O)C3=C[C@H]4C[C@@H](C3)C4(C)C)N(Nc3ccccc3)C2C1=O (stereo partly specified) | -0.636 (inactive)
CS(=O)(=O)CCOC(=O)C1=CC(CCCO)=CC(c2ccc(CN3CCCC3)cc2)N(Cc2cc3c(cc2Br)OCO3)C=C1C(=O)OCCS(C)(=O)=O (stereo unspecified) | 1.09 (inactive)
COC(=O)[C@@]1(Cc2ccc(OC)cc2)[C@H]2c3cc(C(=O)N4CCCC4)n(Cc4ccccc4)c3C[C@H]2CN1C(=O)c1ccccc1 | 0.401 (inactive)
C[N+](C)(C)CCCCNC(=O)[C@H]1C[C@H]2C(=O)N[C@@H](Cc3ccccc3)C(=O)N2[C@H]1c1ccc(O)cc1 | 0.474 (inactive)
C[C@]1(C(=O)NC2CC2)c2ccccc2C(=O)N(Cc2cc(C(F)(F)F)cc(C(F)(F)F)c2)[C@H]1c1ccc(CO)cc1 | 0.676 (inactive)
CCCC#C[Si](O[C@H](CC)c1cn([C@H](CO)Cc2ccccc2)nn1)(C(C)C)C(C)C | -0.483 (inactive)
CC(=O)N1Cc2ccccc2C[C@@]2(COC(c3ccc(OCCCO)cc3)=N2)C1=O | -0.151 (inactive)
CC(C)(C)OC(=O)CC[C@@]1(C(=O)NCCN2CCOCC2)N=C(c2ccc(OCCCO)cc2)O[C@@H]1c1ccccc1N=[N+]=[N-] | 0.393 (inactive)
CN1C(=O)C2C=CC(C(O)c3ccccc3)N(Nc3ccccc3)C2C1=O (stereo unspecified) | 0.131 (inactive)
CC(=O)n1cc(C(O)C2C=CC3C(=O)N(C)C(=O)C3N2Nc2ccccc2)c2ccccc21 (stereo unspecified) | -0.803 (inactive)
C=C(COC)/C(=C/C[C@H](OC(=O)c1ccncc1)c1ccc(OCCO)cc1)c1cnc2ccccc2c1 | 0.914 (inactive)
COc1ccc(C#Cc2ccc3c(c2)[C@]2(C(=O)N3)[C@H](c3ccccc3OCCO)N3[C@H](c4ccccc4)[C@H](c4ccccc4)OC(=O)[C@H]3[C@@H]2C(=O)O)cc1 | -0.274 (inactive)
C=CC[C@]1(C(=O)N2CCCCC2)N=C(c2ccc(OCCCO)cc2)O[C@H]1c1ccccc1 | 0.458 (inactive)
COCCOC(=O)N1C(=O)[C@@]2(c3cc(C#Cc4ccc(OC)cc4)ccc31)[C@H](C(N)=O)[C@H]1C(=O)O[C@H](c3ccccc3)[C@H](c3ccccc3)N1[C@@H]2c1ccccc1OCCO | 0.611 (inactive)
O=C1OCCC/C=C\[C@H]2OC34C=CCN(Cn5nnc6ccccc65)C(=O)[C@H]3N(CCO)C(=O)[C@@H]4C12 (stereo partly specified) | 0.605 (inactive)
C=CCN1C(=O)[C@@]2(O[C@@H](CCO)[C@H]([Si](C)(C)c3ccc(OC)cc3)[C@H]2C)c2cc(NC(=O)c3ccc(OC)cc3)ccc21 | -0.265 (inactive)
COc1ccc(C(O)C2C=CC3C(=O)N(c4ccccc4)C(=O)C3N2Nc2ccccc2F)cc1OCc1ccccc1 (stereo unspecified) | 1.22 (inactive)

Compound | composite Z-score
CCCCCN1CC=CC23O[C@@H]4/C=C\CCCOC(=O)C4[C@H]2C(=O)N(CCCO)[C@@H]3C1=O (stereo partly specified) | -0.0981 (inactive)
CN(C)C(=O)[C@@]1(Cc2ccccc2)N=C(c2ccc(OCCCO)cc2)O[C@H]1c1ccccc1N=[N+]=[N-] | -0.0707 (inactive)
O=C1OCC=C[C@H]2OC34C=CCN(CCN5CCOCC5)C(=O)[C@H]3N(CCCO)C(=O)[C@@H]4[C@@H]12 (stereo partly specified) | 0.103 (inactive)
CN(C)C(=O)[C@]1(Cc2ccccc2N=[N+]=[N-])N=C(c2ccc(OCCCO)cc2)O[C@@H]1c1ccccc1 | -0.316 (inactive)
COc1ccc(C(=O)Nc2ccc(CN3C(=O)[C@@]4(O[C@@H](CCO)[C@H]([Si](C)(C)c5ccc(OC)cc5)[C@H]4C)c4ccccc43)cc2)cc1 | 0.673 (inactive)
CCOC(=O)C[C@H]1[C@H](OC(=O)Cc2ccc3c(c2)OCO3)[C@@H](NC(=O)c2ccc3ccccc3c2)c2cc(OCCCO)ccc2N1C(=O)c1ccccc1 | -0.0185 (inactive)
COc1ccc(C(=O)O[C@H]2CC[C@]3(C)C4=C(CCC3C2(C)C)[C@]2(C)CC[C@H]([C@H](C)CCCC(C)C)[C@@]2(C)CC4)cc1 (stereo partly specified) | -0.482 (inactive)
CN1C(=O)[C@]2(Cc3ccccc3)N=C(c3ccc(OCCCO)cc3)O[C@@H]2c2ccccc21 | 0.307 (inactive)
COc1ccc(CCNC(=O)[C@@]2(C)c3ccccc3C(=O)N(Cc3cc(F)cc(C(F)(F)F)c3)[C@H]2c2ccc(CO)cc2)cc1 | 0.633 (inactive)
COc1ccc(C(O)C2C=CC3C(=O)NC(=O)C3N2Nc2ccccn2)cc1 (stereo unspecified) | 0.841 (inactive)
CN(C)CCCC[C@@H]1NC(=O)[C@H]2C[C@@H](C(=O)NCCCCCNC(=O)CS)[C@@H](c3cccc(OCCO)c3)N2C1=O | -0.114 (inactive)
COC(=O)[C@@]1(Cc2ccc(OC)cc2)[C@H]2c3cc(C(=O)N(C)C)n(Cc4cccc5ccccc45)c3C[C@H]2CN1C(=O)c1ccccc1 | 0.0388 (inactive)
C#CCN(Cc1ccccc1Br)C(/C=C/c1ccccc1)CO (stereo unspecified) | -0.177 (inactive)
COCCOC(=O)N1C(=O)[C@@]2(c3cc(C#CCCO)ccc31)[C@H](C(=O)Nc1nc3ccccc3s1)[C@H]1C(=O)O[C@H](c3ccccc3)[C@H](c3ccccc3)N1[C@@H]2c1ccc(OCCO)cc1 | -1.03 (inactive)
CCOC(=O)C[C@H]1[C@H](OC(=O)c2ccc(C(=O)c3ccccc3)cc2)[C@@H](NC(=O)c2ccc(-c3ccccc3)cc2)c2cc(OCCCO)ccc2N1C(=O)c1ccccc1 | 2.04 (inactive)
COc1ccc([Si](C)(C)[C@@H]2[C@@H](CC(=O)N3Cc4ccccc4C[C@H]3CO)O[C@]3(C(=O)N(C)c4c(Br)cc(C)cc43)[C@H]2C)cc1 | 0.136 (inactive)
O=C1OCCC=C[C@H]2OC34C=CCN(CCN5CCOCC5)C(=O)[C@H]3N(CCCCCCO)C(=O)[C@@H]4C12 (stereo partly specified) | 1 (inactive)
